The supplement of paper PMC11219838

tested on: Caenorhabditis elegans L1 (N2); assay: survival and reproduction score of C. elegans L1 (0: 0-10 living worms, 1: 11-20, 2: 21-50, 3: >50, 4: overgrown) (score 0-4); higher = more worms, less nematicidal, active = 1 or less; extreme values may be limits of the assay; settings: 60 µM; 6 days; temperature: 20 °C
Outline: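 Worm survival and reproduction were recorded as an ordinal score of living worms per well, read under a dissection microscope. Each 96-well well held about 20 synchronized C. elegans N2 L1s with E. coli HB101 in liquid NGM and compound at 60 µM final (0.6% v/v DMSO), sealed and shaken at 200 rpm, 20 °C, for 6 days. Scores ranged from 0 (0–10 worms) to 4 (overgrown, starved) and were the mean of two biological replicates.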

Compound	survival and reproduction score
Cc1cccc(-c2noc(-c3ccc(Br)cc3)n2)c1	4 (inactive)
COc1ccc(Cl)cc1-c1noc(COc2ccccc2C)n1	4 (inactive)
Ic1ccc(CSc2nnc(-c3ccccc3)o2)cc1	4 (inactive)
COc1ccc(-c2noc(COc3ccc(Cl)cc3C)n2)cc1	4 (inactive)
Cc1ccccc1CSc1nnc(-c2ccco2)o1	0 (active)
Cc1ccccc1-c1nc(-c2cccc(NC(=O)c3cccs3)c2)no1	4 (inactive)
CC(Oc1ccc(C(C)(C)C)cc1)c1nc(-c2ccncc2)no1 (stereo not given)	4 (inactive)
CC1CC(C)CN(C(=O)CSc2nnc(-c3ccccc3)o2)C1 (stereo not given)	4 (inactive)
CCCCC(=O)Nc1ccccc1-c1nc(-c2cccnc2)no1	4 (inactive)
Cc1ccc(C)c(OCc2nc(-c3ccccc3Cl)no2)c1	4 (inactive)
CCOc1ccccc1-c1nnc(SCc2ccccc2)o1	4 (inactive)
Cc1ccc(-c2nc(-c3ccccn3)no2)cc1C	3.5 (inactive)
COc1ccc(-c2nnc(SCC(=O)Nc3ccc(C(C)C)cc3)o2)cc1	4 (inactive)
COc1ccc(-c2noc(COc3ccc(F)cc3)n2)cc1	4 (inactive)
Brc1ccccc1-c1nc(-c2ccccn2)no1	2 (inactive)
Fc1ccc(-c2noc(COc3ccccc3)n2)cc1	3.5 (inactive)
CCOc1nc(-c2ccc(C)cc2)ccc1-c1noc(-c2ccco2)n1	4 (inactive)
Cc1cc(Br)ccc1OCc1nc(-c2ccncc2)no1	4 (inactive)
FC(F)(F)c1cccc(-c2noc(-c3ccccc3Cl)n2)c1	3 (inactive)
O=C(CSc1nnc(-c2cccc(Cl)c2)o1)N1CCCCC1	4 (inactive)
